This is an account of results in PubChem BioAssay (NCI).

Structures are written as SMILES. This is part of a sample that, as a whole, favours compounds with a hit. Of some 83,000 tested, about 20% had one in any assay.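 Negative percent growth values reflect cell death: -40 means 40% of the cells present at the start died, and -100 means all died.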 Unmarked numbers belong to inactive results. Calls of active or inactive are those of the source. The calls were made as follows: active = growth percent below 10; inactive = the rest.

What all share (experiment): NCI-60 one-dose screen, 48 h (100 = growth as untreated, 0 = no growth, -100 = all killed)
Conditions in all cases: 10 µM unless noted

For assay [1], the system named is T-47D breast.
Assay [2] deals with BT-549 breast.
In assay [3] the test system is MDA-MB-435 melanoma.
Assay [4] concerns SW-620 colon.
The subject of assay [5] is MCF7 breast.
For assay [6], the system named is HCT-116 colon.
The test system of assay [7] is HCC-2998 colon.
Assay [8] deals with KM12 colon.

On to `CC(=O)n1nc(C(=O)OC(C)C)c2cc(C)c(C)cc21`, for which the growth in assay [1] was 88.7%; in assay [2], 98.2%; in assay [3], 98.6%; in assay [4], 98.8%; in assay [5] it was 90.8%; in assay [6], 83.8%. Also, the growth in assay [7] and in assay [8] was 105% each time.

In the case of `O=C(/C=C/c1ccccc1)c1cccc(OCCCOc2cccc(C(=O)/C=C/c3ccccc3)c2)c1`, the growth was 72.1% in assay [1]; 92% in assay [2]; 101% in assay [3]; 54.2% in assay [4]; 11.3% in assay [5]; -81.3% (active) in assay [6]. Moreover, the growth in assay [7] was 42.2%; in assay [8] it was 25.7%.

Take `O=C1/C(=C/c2ccc(Cl)c(Cl)c2)CN(C(=O)C(Cl)Cl)C/C1=C\c1ccc(Cl)c(Cl)c1`: the growth in assay [1] is -36.7% (active); in assay [2], -58.5% (active); in assay [3], -68.7% (active); in assay [4], -71.5% (active); in assay [5] it was -57.7% (active); in assay [6], -92.5% (active). For the same compound, the growth was -88.8% (active) in assay [7] and -71.2% (active) in assay [8].

Turning to `CCNC(=O)c1[nH]cc(-c2ccccc2)c1-c1cc(OC)c2c(c1OC)OCO2`, the growth was 87% in assay [1]; 98.4% in assay [2]; 103% in assay [3]; 97.6% in assay [4]; 101% in assay [5]; 90.7% in assay [6]. The growth in assay [7] was 104%; in assay [8], 121%.

Consider `CCCCN1C(=O)/C(=c2\sc3n(c2=O)C2C(NN=3)N(CC)C(=O)N2CC)c2ccccc21` (stereo not drawn), for which the growth in assay [1] was 20.5%; in assay [2], 20.6%; in assay [3], -34% (active); in assay [4], 28.3%; in assay [5], 5.32% (active); in assay [6] it was 3.15% (active). Moreover, the figures for the growth in assay [7] and in assay [8] were 6.49% (active) and 16.1%, respectively.

On to `CCCCCCNC(=O)Oc1ccc(/C(=C(/C)Cc2ccc(OC)cc2)c2ccc(OCCCN(C)C)cc2)cc1`, for which the growth was 18.9% in assay [1]; 79% in assay [2]; 19.5% in assay [3]; -21.8% (active) in assay [4]; 8.65% (active) in assay [5]; -52.2% (active) in assay [6]. Moreover, the growth in assay [7] was 35.2%; in assay [8], 35.6%.

As for `Cn1c(=O)c2[nH]c(N/N=C/c3ccccc3Br)nc2n(C)c1=O`, the growth in assay [1] was 108%; in assay [2] it was 99%; in assay [3], 113%; in assay [4], 109%; in assay [5] it was 91.4%; in assay [6] it was 103%. Moreover, the growth is 118% in assay [7] and 98.6% in assay [8].

Take `CCCCCCCCn1ccc2cc(NC(=O)CN3CCN(c4nc(C)cc(Cl)n4)CC3)ccc21`: the growth is 83.4% in assay [1]; 101% in assay [2]; 97.7% in assay [3]; 90.2% in assay [4]; 78.1% in assay [5]; 82.2% in assay [6]. The growth in assay [7] is 103%; in assay [8], 91.9%.

For the compound `N=C(N)c1ccc(-c2ccc(-c3ccc(F)cc3)o2)o1`, the growth in assay [1] was 21.4%; in assay [2], 55.3%; in assay [3] it was -76.9% (active); in assay [4], -36.7% (active); in assay [5], 10.5%; in assay [6] it was 2.27% (active). For the same compound, the growth in assay [7] is 18.4%; in assay [8], 7.92% (active).

In the case of `CC(=O)OCc1nc(C#N)c(N(C)C)o1`, the growth in assay [1] is 83.9%; in assay [2], 91.2%; in assay [3] it was 100%; in assay [4], 101%; in assay [5] it was 92.9%; in assay [6], 93.4%. Also, the growth in assay [7] was 97%; in assay [8], 110%.

As to `Cc1cc2c([nH]1)CSc1cc(S(=O)(=O)c3ccccc3)c(=O)[nH]c1-2`, the growth in assay [1] is 4.92% [100 µM] (active); in assay [2], -12.2% [100 µM] (active); in assay [3] it was 10.6% [100 µM]; in assay [4] it was 23.8% [100 µM]; in assay [5] it was -0.665% [100 µM] (active); in assay [6], 1.35% [100 µM] (active). For the same compound, the growth was 12.4% [100 µM] in assay [7] and -37.2% [100 µM] (active) in assay [8].

In the case of `O=C(CN1C(=O)CCC1=O)Nc1ncc(Cc2ccc(F)cc2)s1`, the growth in assay [1] is 103%; in assay [2], 97.5%; in assay [3], 102%; in assay [4], 102%; in assay [5], 92.4%; in assay [6], 104%. Further, the growth is 92.5% in assay [7] and 103% in assay [8].

As to `O=C(c1cc2ccccc2o1)c1nn(-c2ccccc2)/c(=N/N=Cc2cn(-c3ccccc3)nc2-c2cc3ccccc3oc2=O)s1`, the growth is 92.9% in assay [1]; 108% in assay [2]; 81.1% in assay [3]; 97.1% in assay [4]; 83.1% in assay [5]; 89.8% in assay [6]. The growth in assay [7] was 104%; in assay [8], 96.5%.

As for `CC(C)c1ccc(COCc2cc(CN3CCCC3)c(O)c3ncccc23)cc1`, the growth in assay [1] was -7.55% (active); in assay [2], 13.1%; in assay [3], 20.2%; in assay [4], 3.8% (active); in assay [5], 7.67% (active); in assay [6], 5.58% (active). The growth in assay [7] is 14.6%; in assay [8] it was 14.1%.

As for `CN(C)CCCC1(c2ccc(F)cc2)OCc2cc(-c3cccc4[nH]ccc34)ccc21` (stereo not drawn), the growth in assay [1] was -39.2% (active); in assay [2], 73.8%; in assay [3] it was -42.1% (active); in assay [4], -24.6% (active); in assay [5] it was -24.1% (active); in assay [6] it was -64% (active). The figures for the growth in assay [7] and in assay [8] were -30.6% (active) and 10.3%, respectively.

For the compound `COc1ccc2nc3ccc(OC)cc3c(SCCCN)c2c1`, the growth in assay [1] is 76.5%; in assay [2], 95.5%; in assay [3] it was 87.3%; in assay [4], 18.3%; in assay [5], 28.7%; in assay [6], -49.8% (active). The growth was 105% in assay [7] and 83.2% in assay [8].
